Assay outcomes deposited in PubChem by National Center for Advancing Translational Sciences (NCATS).
Compounds with a hit are over-represented: about 8% of the library has one in this group of screens.
FMDV inh = foot and mouth disease virus antiviral activity | FMDV antiviral cell-based qHTS | Potency, µM (series often up to 57.9 µM), without a hit: at the highest dose activity change, negative = inhibition, usual class: inhibitors | 1.2% of 410,000 active | AID 1159524; calls by dose curve; tested in HEK293T cells; further: read-out not given here; potency means the concentration at half of the fitted maximal effect; on the % scale 0 is the no-effect control and ±100 the full control effect; nearly all actives have a fitted effect of over 45% in size
Marburg entry inh = inhibitors of Marburg virus binding or cell entry. Marburg virus pseudotyped entry inhibition, cell reporter. AID 540276. 1.8% of 300,000 active. Potency, µM (top dose mostly 37.8 µM), for inactives: at the highest dose activity change, negative = inhibition, hits mostly inhibitors; calls by dose curve; tested in HEK293 cells; further: potency means the concentration at half of the fitted maximal effect; on the % scale 0 is the no-effect control and ±100 the full control effect
SARS PLpro yeast = SARS-CoV PLP inhibition in yeast | S. cerevisiae expressing SARS-CoV PLpro, growth rescue | Potency, µM (series often up to 32.9 µM), inactives show at the top dose activity, positive = growth rescue, usual class: activators | 0.19% of 330,000 active | AID 485353; calls by dose curve; further: potency means the concentration at half of the fitted maximal effect; 0% is about no effect; nearly all actives have a fitted effect of over 55% in size
LASV entry inh = Lassa virus entry inhibition; Lassa virus pseudotype entry inhibition, cell reporter; Potency, µM (titrated, usually from 37.9 µM), inactives show at the top dose activity change, negative = inhibition, most hits filed as inhibitors; 1.2% of 300,000 active; AID 540256; calls by dose curve; tested in HEK293 cells; further: potency means the concentration at half of the fitted maximal effect; on the % scale 0 is the no-effect control and ±100 the full control effect; nearly all actives have a fitted effect of over 50% in size
HCMV antiviral = blocks human cytomegalovirus replication; activity change, negative = inhibition, % at 57.5 µM; 4.5% of 410,000 active; AID 1259415; HFF cells, HCMV-luciferase reporter, 72 h; active compounds read low; in the data active means activity change below about -60%; inconclusive means no clear call, values can overlap the other calls; inactive means above about -39%; further: on the % scale 0 is the no-effect control and ±100 the full control effect
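Inhibition of viral replication was scored as loss of reporter luminescence in HFFs infected with HCMV-luciferase (MOI 1 PFU/cell) for 72 h; compounds tested at 2 doses, normalized to buffer and Salinomycin controls.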
HCV inhibitor = HCV inhibition; Huh7.5.1 HCVcc-Cre infection, luciferase reporter, 44 h; Potency, µM (highest dose often 41.8 µM), for the others: top-dose activity change, negative = inhibition, most hits filed as inhibitors; 3.4% of 340,000 active; active means well fitted inhibition curve with a large enough effect; inconclusive means small, poorly fitted or top-dose-only effect, or another doubt; inactive means no such curve, though single readings can be large or run the other way; further: potency means the concentration at half of the fitted maximal effect; on the % scale 0 is the no-effect control and ±100 the full control effect
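Infectious HCVcc-Cre (~0.5 moi) was added to cells just after compound, with cells seeded 4 h earlier at 1,000 per well. Luciferase activity after 44 h culture reported infection; substrate was incubated 15 min at room temperature before reading.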
An asterisk follows results filed as active; ? = inconclusive; / = no result given; [ ] = remark or other dose.

SMILES	FMDV inh	Marburg entry inh	SARS PLpro yeast	LASV entry inh	HCMV antiviral	HCV inhibitor
S=c1[nH]nc(COc2ccccc2)n1/N=C/c1ccc(Br)s1	-10%	21%	9%	?	-19	0%
Fc1ccc(-c2nc3n(n2)Cc2ccccc2-3)cc1	-59%	?	-13%	13µM*	150	?
CCCNC(=S)Nc1ccc(Cl)cc1C	-12%	1%	?	0%	2	-10%
CCCCn1cnc2cc(NCc3ccccc3Cl)ccc21	-2%	13µM*	/	?	?	/
CCCCOCCCNCC(=O)Nc1ccc(S(N)(=O)=O)cc1	-10%	8%[46.1 µM]	0%	-2%	48	-4%
COc1cc2[nH]c(=O)n(Cc3ccc(C(=O)N4CCN(c5cc(Cl)ccc5C)CC4)cc3)c(=O)c2cc1OC	-27%	?	/	4%[46.1 µM]	-4	/
O=C1CCC[C@H]2[C@@H](Cc3ccccc3)[C@@H](NCc3cccs3)CC[C@]23CCCN13	/	/	/	/	-11	/
CCOc1ccc(CNC(=O)c2cc3oc4ccccc4c3n2C)cc1	5%	4µM*	-5%	?	-83*	-14%
CC(C)c1cc(-c2nc(-c3ccc(Cl)cc3)no2)n[nH]1	-16%	/	/	?	-68*	/
COc1ccc(CNC(=O)c2cn(Cc3ccc(S(=O)(=O)N(C)C)cc3)c(=O)s2)cc1	?	/	/	/	-81*	/
CN(C)c1ccc(C(=O)/C=C/c2cccnc2)cc1	-16%	/	-4%	/	-67*	-3%
COc1ccccc1CNc1nc(NCc2ccc3occc3c2)c2sccc2n1	25µM*	/	/	/	?	/
COc1ccccc1NC(=O)c1sc2nc(-c3cc4cc(Cl)ccc4oc3=O)[nH]c(=O)c2c1C	-6%	/	/	20%[46.1 µM]	7	/
COc1ccc(Cc2noc(CN3CCN(C4CCc5ccccc5C4)CC3)n2)cc1OC (stereo not given)	20µM*	?	-1%	-27%	-36	?
COC(=O)c1c(SC)nc2ccccc2c1OCc1ccccc1C	?	/	/	25%[46.1 µM]	-13	/
O=C(CSc1nnc(-c2cccnc2)o1)Nc1ccc(F)cc1	59%	/	/	/	-76*	/
CCOc1ccc(NC(=O)Cn2nc(CC)n3c(cc4sccc43)c2=O)cc1	-16%	11%[46.1 µM]	/	/	-7	/
Cc1ccc(S(=O)(=O)N2CCCCC2)cc1C(=O)Nc1ccc(N2CCOCC2)cc1	-21%	-5%	4%	0%	-33	?
Cc1noc(C)c1COC(=O)c1cccc(S(=O)(=O)N2c3ccccc3CC2C)c1 (stereo not given)	?	?	-8%	?	-3	11µM*
O=C(CSc1ccc2c(c1)OCCO2)Nc1ccc(Br)cn1	-21%	22%	?	0%	31	?
ClCc1csc(-c2ccc(Cl)cc2)n1	3%	-4%	0%	11%	-40	25%
Cn1cc(C(=O)c2ccc(Cl)cc2)cc1-c1nc2ccccc2n1C	16µM*	?	-14%	?	-69*	25µM*
CCOC(=O)c1ccc(NC(=O)c2ccccc2)cc1	/	?	-7%	11%	-21	?
Cc1ccc(C(=O)Nc2nc(C(C)(C)C)cs2)s1	-8%	?	-52%	?	-34	?
N#CC1=C(N)OC2=C(CC/C2=C\c2ccccc2)C1c1ccccc1 (stereo not given)	18µM*	?	-2%	-26%	23	0%
SMILES	FMDV inh	Marburg entry inh	SARS PLpro yeast	LASV entry inh	HCMV antiviral	HCV inhibitor
Cc1cc(C)c(C#N)c(SCc2ccc([N+](=O)[O-])cc2)n1	-7%	-1%[46.1 µM]	1%	21%	-35	11%
Clc1nc(-c2cccnc2)nc2scc(-c3ccccc3)c12	14%	-3%	-48%	-1%	?	?
CCOC(=O)c1c(C)oc2nc(C)nc(Nc3cc(C)ccc3OC)c12	-5%	/	/	?	11	/
C=CCN1C(=O)CC[C@@]23C1=NC(C(=O)OC)=C(C(=O)OC)[C@@H]2N(CC=C)c1ccccc13	/	-3%[14.2 µM]	/	/	/	/
COc1ccc(-c2c(C#N)c(SCC(=O)Nc3ccc(C)c(C)c3)nc(C)c2C(=O)Nc2ccccc2)cc1OC	2%	/	/	-2%[46.1 µM]	1	/
CC(=O)C1CCC2(O)C3CCC4=CC(=O)CCC4(C)C3CCC12C (stereo not given)	-20%	18%	/	-2%[46.1 µM]	-6	1%
Cc1ccccc1NC(=O)c1cccc2nc3ccccc3nc12	-28%	-1%[46.1 µM]	-5%	-5%	-73*	?
CC(C)c1ccc(CN(C(=O)c2cccs2)C2CCS(=O)(=O)C2)cc1 (stereo not given)	?	-12%[46.1 µM]	3%	?	-69*	6%
COc1ccc(CCNC(=S)N2CCN(S(=O)(=O)c3ccc(C)cc3)CC2)cc1	7%	-14%	-1%	2%	-98*	?
Cc1ccc(CNC(=O)C(=O)NCCC2CCCCN2S(=O)(=O)c2cccs2)cc1 (stereo not given)	?	?	/	?	-22	?
CC(=O)c1cccc(Nc2nc(-c3sc(C)nc3C)cs2)c1	?	?	-7%	?	3	8.9µM*
CN(C)c1ccc(C(=O)Nc2ccc(O)c3c(=O)cc(-c4ccccc4Cl)oc23)cc1	-11%	/	2%	/	-16	32µM*
O=[N+]([O-])c1ccc(NC(=S)NCCc2ccc(Cl)cc2)cc1	9%	?	-30%	?	-107*	?
CC(=O)Nc1cccc(Oc2nc(-c3ccccn3)nc3ccccc23)c1	?	?	3%	3%	-61*	?
COc1ccc2c(C#N)c3ccccn3c2c1	20%	/	-1%	/	?	3.2µM*
C=CCn1c(NCc2cc(Cl)ccc2O)nc2ccccc21	23%	?	-1%	?	57	?
O=C(NC1CCc2ccccc21)C1CCN(S(=O)(=O)c2ccc(Cl)cc2)CC1 (stereo not given)	-16%	27%	-24%	-23%	-27	3%
Cc1ccc(NC(=O)c2nc(-c3ccncc3)no2)c(Cl)c1	-2%	/	/	5%[46.1 µM]	72	/
COC(=O)c1cc(NC(=O)c2cc(-c3ccc(C(F)(F)F)cc3)oc2C(F)(F)F)ccc1N1CCOCC1	?	11µM*	0%	?	-94*	3.5µM*
CCOC(=O)Cc1c(C)nc2c(C#N)c[nH]n2c1=O	-17%	-3%	-1%	27%[14.3 µM]	22	/
COc1ccc2c(c1OC)c(=O)n1c3ccc(OC(C)C(=O)NCCN4CCOCC4)cc3c3ccnc2c31 (stereo not given)	-19%	/	-8%	/	-3	?
CC(=O)Nc1ccc(Sc2ncnc3scc(-c4ccccc4)c23)cc1	0%	-28%	-91%	-18%	-26	4%
Cc1noc(C)c1S(=O)(=O)N1CCCC(C(=O)Nc2ccc(Cl)cn2)C1 (stereo not given)	32µM*	?	3%	?	-29	?
O=c1c(-c2cc(F)cc(F)c2)nc2cnc(N3CCNCC3)nc2n1Cc1ccc(F)cc1	-4%	/	/	/	/	/
